Source: PubChem BioAssay
Only some compounds are listed: those with a hit (about 3.3% of all), similar ones and a draw of the others.
Anthrax LF prot = Bacillus anthracis LF protease inhibitors, primary screen, biochemical, multiplex microsphere, MLPCN library; multiplex microsphere protease cleavage assay; Lethal factor (Bacillus anthracis), P15917; hit rate 0.12% among 360,000; inhibition, % at 10 µM; AID 588501, 2011
BoNT F protease = BoNT/F light chain protease inhibitors, primary screen, biochemical, flow cytometry, MLPCN library | Botulinum neurotoxin type F light chain protease (Clostridium botulinum) | Multiplex microsphere protease cleavage assay | inhibition, % at 10 µM | hit rate 0.22% among 360,000 | AID 588497, 2011; in the data active = inhibition above about 35%, passing the limit was not always enough; inconclusive = no clear call, values can overlap the other calls
MazEF act = activators of E. coli MazEF toxin-antitoxin RNase, primary screen, biochemical, fluorescence, uHTS. Endoribonuclease toxin MazF (Escherichia coli (strain K12)), P0AE70. FAM/BHQ RNA-DNA oligo cleavage fluorescence, 5 h. hit rate 0.32% among 350,000. AID 504720, 2011. activation, % at 20 µM; in the data active = activation above about 50%
Target sequence (P0AE70 whole entry, looked up): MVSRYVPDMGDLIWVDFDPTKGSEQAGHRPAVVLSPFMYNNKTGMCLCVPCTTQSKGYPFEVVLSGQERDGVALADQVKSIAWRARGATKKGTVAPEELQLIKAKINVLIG
PriA SSB inh = inhibitors of Klebsiella pneumoniae PriA binding to SSB C-terminal tail, primary screen, biochemical, AlphaScreen | PriA–SSB C-terminal tail interaction (Klebsiella pneumoniae) | AlphaScreen SSBct-PriA binding, biotinylated peptide | inhibition, % at 33 µM | hit rate 0.6% among 430,000; in the data active = inhibition mostly above about 37%, no sharp cut-off; inactive = mostly below about 20%
Autofluor counter = compound fluorescence in toxin protease inhibitor counterscreen. compound autofluorescence counterscreen, microsphere flow cytometry; active compounds read high. hit rate 3.1% among 360,000. fluorescence intensity (test concentration not listed); in the data active = fluorescence intensity above about 16000; inconclusive = no clear call, values can overlap the other calls
BoNT A protease = BoNT/A light chain protease inhibitors, primary screen, biochemical, flow cytometry, MLPCN library; Botulinum neurotoxin type A light chain protease (Clostridium botulinum A str. ATCC 3502); multiplex microsphere protease substrate cleavage; inhibition, % at 10 µM; hit rate 0.17% among 360,000; AID 588499, 2011
Of the large screens only hits and unclear results are named; the others gave an inactive call. Rule as the data show it, unless noted: active = inhibition above about 30%; inconclusive = no clear call, values can overlap the other calls; inactive = below that.

COc1cccc2sc3cc(C#Cc4ccccn4)ccc3c(=O)c12	PriA SSB inh 46
N#CCc1c(C#N)c(N)nc(N2CCN(Cc3ccc4c(c3)OCO4)CC2)c1C#N	Autofluor counter 19575
CCn1[nH]c(=O)c(=Nc2c(C)n(C)n(-c3ccccc3)c2=O)cc1-c1ccc(Cl)cc1	Autofluor counter 22167
Nc1c(-c2cccs2)cnn1-c1nc(-c2ccc(Cl)cc2Cl)cs1	Autofluor counter 23441, BoNT A protease inconclusive
O=c1[nH][nH]c2nc(C(F)(F)F)cc(C(F)(F)F)c12	Autofluor counter 22696, BoNT A protease inconclusive
CCCN1CCCc2cc(CCNC(=O)c3ccccc3Cl)ccc21	PriA SSB inh 53 (no result: Anthrax LF prot, BoNT F protease, MazEF act, Autofluor counter, BoNT A protease)
O=[N+]([O-])c1cccnc1Sc1ccc(Br)cc1	BoNT F protease inconclusive, PriA SSB inh 47.9, BoNT A protease inconclusive
Cc1ccc2c(Nc3ccc(Cl)cc3)c(-c3nc(C)no3)cnc2n1	none (no result: Anthrax LF prot, BoNT F protease, MazEF act, Autofluor counter, BoNT A protease)
CC(=O)Nc1nc(C)cc(=O)[nH]1	none (no result: Anthrax LF prot, BoNT F protease, MazEF act, Autofluor counter, BoNT A protease)
COc1ccc(-c2nc3c(n2O)CCC/C3=N\O)cc1	Autofluor counter 21176, BoNT A protease inconclusive (no result: PriA SSB inh)
CCOc1ccc2ccccc2c1C(=O)NCc1nnnn1-c1ccc(F)cc1	none (no result: Anthrax LF prot, BoNT F protease, MazEF act, Autofluor counter, BoNT A protease)
CC(=O)C1C(c2ccncc2)NC(=O)NC1(O)C(F)(F)F (configuration not stated)	Autofluor counter 22926
Oc1[nH]c2ccccc2c1N=Nc1ccc(F)cc1	MazEF act active
Cc1ccc(O)c(C(=O)c2cc(C#N)c(=O)n(-c3c(C)n(C)n(-c4ccccc4)c3=O)c2)c1	Autofluor counter 16705
COC(=O)C1=CN(C(C)C)C=C(C(=O)OC)C1c1cccc(OC)c1	none
Cc1noc(-c2ccc3nccnc3c2)n1	PriA SSB inh 41 (no result: Anthrax LF prot, BoNT F protease, MazEF act, Autofluor counter, BoNT A protease)
CCOC(=O)Nc1sc2c(c1C(=O)OCC)CCC2	none
Cc1cc(C)c2sc(N(CCCN3CCOCC3)C(=O)c3snnc3C)nc2c1	none (no result: Anthrax LF prot, BoNT F protease, MazEF act, Autofluor counter, BoNT A protease)
CCCN1CCCc2cc(CCNS(=O)(=O)c3ccccc3)ccc21	none (no result: Anthrax LF prot, BoNT F protease, MazEF act, Autofluor counter, BoNT A protease)
O=C(OCC(=O)N1CCc2ccccc21)c1ccc(Cl)nc1	Autofluor counter 23913
Cc1ccccc1SCC(=O)Nc1ccc(N2CCOCC2)cc1	none
CC(NC(=O)c1ccc(N(C)C)cc1)C(c1cccs1)N1CCN(C)CC1 (configuration not stated)	none
Cc1oc(-c2cccc(Cl)c2)nc1Cn1c(=O)n(CC2CCCO2)c(=O)c2ccccc21 (configuration not stated)	none (no result: Anthrax LF prot, BoNT F protease, MazEF act, Autofluor counter, BoNT A protease)
COCCN1CCCc2ccc(NS(=O)(=O)c3ccc(OC)c(Cl)c3)cc21	none (no result: Anthrax LF prot, BoNT F protease, MazEF act, Autofluor counter, BoNT A protease)
Cc1nc(-c2cccnc2)sc1-c1ccc(SCC(=O)Nc2ccc(F)cc2F)nn1	none (no result: Anthrax LF prot, BoNT F protease, MazEF act, Autofluor counter, BoNT A protease)
O=C(Nc1ccc(C(=O)N2CCOCC2)cc1)c1cnn2c(C(F)F)cc(-c3ccccc3)nc12	MazEF act 66.3
Cn1c(=NC(=O)C(c2ccccc2)c2ccccc2)sc2cc3c(cc21)OCO3	none (no result: Anthrax LF prot, BoNT F protease, MazEF act, Autofluor counter, BoNT A protease)
Cc1ccc(S(=O)(=O)N2CCN(Cc3nc4sc(C)c(C)c4c(=O)[nH]3)CC2)cc1	MazEF act 88
O=C(Nc1ccccc1Cl)[C@@H]1COCC(=O)N1Cc1ccccc1	none (no result: Anthrax LF prot, BoNT F protease, MazEF act, Autofluor counter, BoNT A protease)
O=C(CC(NCc1ccccn1)C(=O)O)Nc1ccccc1Cl (configuration not stated)	PriA SSB inh 97
Cc1ccc(C(=O)N2CCN(c3nc4ccccc4n3C)CC2)cc1	none
COC(=O)c1sc2ncccc2c1OCc1cccc(Cl)c1	none
CCc1nnc(SCC(=O)Nc2ccc(OC)c(Cl)c2)n1-n1cccc1	none (no result: Anthrax LF prot, BoNT F protease, MazEF act, Autofluor counter, BoNT A protease)
Fc1ccc(CN2CCCCCCC2)cc1F	Autofluor counter 16629
CCOC(=O)c1ccc2c(c1)nc(COc1ccc(OC)cc1)n2CC	Autofluor counter 16133
C=CCn1c(=NC(=O)CCSc2ccccc2)sc2cc([N+](=O)[O-])ccc21	none (no result: Anthrax LF prot, BoNT F protease, MazEF act, Autofluor counter, BoNT A protease)
COc1ccccc1CNC(=O)C(=O)NCCCN1CCCC1=O	none (no result: Anthrax LF prot, BoNT F protease, MazEF act, Autofluor counter, BoNT A protease)
CC(=O)c1ccc(-c2cccc(-c3nc4ccccn4c3NC3CCCCC3)c2)cc1	PriA SSB inh 41.1
Cc1ccc(NC(=O)CN2C(=O)COc3ccc(C)cc32)nc1	Autofluor counter 21570
Cc1cccc2cc(C#N)c(NCCCn3ccnc3)nc12	Autofluor counter 19585
Cc1ccc(CC(NC(=O)c2ccccc2)C(=O)NCC(=O)O)cc1 (configuration not stated)	Autofluor counter 22985
CC(C)n1cnc(S(=O)(=O)N2CCCC[C@H](c3ccc(Cl)cc3)C2)c1	none (no result: Anthrax LF prot, BoNT F protease, MazEF act, Autofluor counter, BoNT A protease)
O=C1CC(Nc2ccccc2)C(=O)N1CCc1ccccc1 (configuration not stated)	none
COc1ccc(OC)c(-c2cc(C(=O)Nc3c(C)n(C)n(-c4ccccc4)c3=O)no2)c1	Autofluor counter 16603
O=C(Nc1cccnc1)c1cc2nc(C3CC3)cc(C(F)(F)F)n2n1	none
O=C(Cc1csc(Nc2ccc(F)cc2)n1)NCCc1c[nH]c2ccccc12	none (no result: Anthrax LF prot, BoNT F protease, MazEF act, Autofluor counter, BoNT A protease)
C[C@](O)(CCc1ccccc1)CNC(=O)Cc1ccsc1	none (no result: Anthrax LF prot, BoNT F protease, MazEF act, Autofluor counter, BoNT A protease)
Cn1cc(S(=O)(=O)Nc2nc3ccccc3nc2NCCC2=CCCCC2)cn1	none (no result: Anthrax LF prot, BoNT F protease, MazEF act, Autofluor counter, BoNT A protease)
O=c1cc(N2CCN(c3ccccc3)CC2)[nH]c(=O)n1-c1ccccc1Cl	Autofluor counter 21259
CCCn1nc(-c2ccccc2)c2nc3ccccc3nc21	MazEF act active (no result: Anthrax LF prot, BoNT F protease, Autofluor counter, BoNT A protease)
C(=C\c1nn2c(-c3ccccc3)nnc2s1)/c1cccs1	none (no result: Anthrax LF prot, BoNT F protease, MazEF act, Autofluor counter, BoNT A protease)
O=C(Cn1ccc2ccccc21)Nc1cc(N2CCN(Cc3ccccc3)CC2)ncn1	PriA SSB inh 44.0 (no result: Anthrax LF prot, BoNT F protease, MazEF act, Autofluor counter, BoNT A protease)
CCN=c1scc(-c2ccco2)n1/N=C/c1ccc(OC)c(O)c1	Autofluor counter 24329, BoNT A protease inconclusive (no result: PriA SSB inh)
O=C1/C(=C/c2ccncc2)Oc2c1ccc1c2CN(Cc2c(F)cccc2Cl)CO1	none (no result: Anthrax LF prot, BoNT F protease, MazEF act, Autofluor counter, BoNT A protease)
COC(=O)c1cc(Br)ccc1-c1ccc(/C=N/n2nnnc2N)o1	MazEF act 54 (no result: PriA SSB inh)
Cc1c(C(=O)Nc2ccc(S(=O)(=O)Nc3ncccn3)cc2)oc2ccccc12	none
O=[N+]([O-])c1ccc(N2CCCC2)c2ncccc12	MazEF act 101
Fc1cccc(C2NC(=S)NC3=C2N2CCC3CC2)c1 (configuration not stated)	Autofluor counter 17015
O=C(NCC1(O)Cc2ccccc2C1)C(=O)Nc1ccc(OC(F)(F)F)cc1	none (no result: Anthrax LF prot, BoNT F protease, MazEF act, Autofluor counter, BoNT A protease)
CCOC(=O)c1cc2c(=O)n3ccccc3nc2n(C(C)C)c1=NC(=O)c1c(-c2ccccc2Cl)noc1C	BoNT A protease 39
COC(=O)c1cc(-c2ccccc2)sc1NC(=O)CSc1nnnn1-c1ccccc1	none (no result: Anthrax LF prot, BoNT F protease, MazEF act, Autofluor counter, BoNT A protease)
O=S(=O)(/C=C/c1ccccc1)N1CCCC(Cc2nc(-c3ccccc3F)no2)C1 (configuration not stated)	none (no result: Anthrax LF prot, BoNT F protease, MazEF act, Autofluor counter, BoNT A protease)
